Here are results for nine compounds from PubChem BioAssay (NCI).

Test [1] is described as follows: NCI Yeast Anticancer Drug Screen. Data for the rad50 strain (AID 155).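 Further: 0% = growth of vehicle-only cultures of the same strain.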 Particulars: S. cerevisiae rad50 strain growth inhibition, hits give high values. The procedure, abridged: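 Relative growth inhibition (compound vs vehicle) was measured in yeast with a defined repair-gene alteration.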
The nature of test [2]: NCI Yeast Anticancer Drug Screen. Data for the mec2-1 strain (AID 157). Particulars: S. cerevisiae mec2-1 strain, hits give high values. A digest of the protocol:
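Yeast mec2-1 mutant treated with compound. Readout: growth inhibition vs vehicle controls.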

Test [3] can be described thus: NCI Yeast Anticancer Drug Screen. Data for the cln2 rad14 strain (AID 165).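 Further: 0% = growth equal to vehicle treated cultures.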 Particulars: S. cerevisiae cln2 rad14 strain, hits give high values. A digest of the protocol: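 cln2 rad14 yeast strain; compound exposure; growth inhibition read vs vehicle controls.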
Test [4] in a line: NCI Yeast Anticancer Drug Screen. Data for the bub3 strain (AID 167). The following applies: S. cerevisiae bub3 mutant strain, hits give high values. A digest of the protocol:
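Screening used yeast with an engineered genetic alteration affecting cell cycle control. Compound-exposed cultures were compared with vehicle cultures, and reduced growth was taken as inhibition.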

The nature of test [5]: NCI Yeast Anticancer Drug Screen. Data for the mlh1 rad18 strain (AID 175). The following applies: S. cerevisiae mlh1 rad18 strain growth inhibition, hits give high values. The procedure, abridged:
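Yeast w/ defined DNA-repair lesions; compound exposure; growth vs vehicle controls → % inhibition.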

Test [6] can be described thus: NCI Yeast Anticancer Drug Screen. Data for the sgs1 mgt1 strain (AID 161).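 Further: 0% = growth of cultures given vehicle only.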 Particulars: S. cerevisiae sgs1 mgt1 strain, hits give high values. The procedure, abridged: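 Test agents were incubated with a DNA-repair-mutant yeast strain. Growth was then read and compared against vehicle-treated controls.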
Where [7] appears, read: at 5.0 µM (retest, dose inferred, filed as 0.5).
Where [8] appears, read: at 50.0 µM (retest, dose inferred, filed as 5.0).

Compounds without any hit were thinned out: in the full panel of roughly 79,000, 15% have a hit. A number with no mark means an inactive call. The source made the active and inactive calls. No stated cut-off is given here; in the data, active means growth inhibition above about 70%; inactive means the rest.

With `CC1CCN(CCC(=O)c2cccc(O)c2)CC1`, the growth inhibition was 4% in test [1] (setting [7]); 57% in test [1] (setting [8]); 48.5% in test [1] (at 50.0 µM); -5% in test [2] (setting [7]); 44% in test [2] (setting [8]); 36.3% in test [2] (at 50.0 µM). Further, the growth inhibition in test [3] (setting [7]) was -2%; in test [3] (setting [8]) it was 26%; in test [3] (at 50.0 µM), 21.1%; in test [4] (setting [7]) it was -16%; in test [4] (setting [8]), 39%; in test [4] (at 50.0 µM) it was 15.5%. The growth inhibition was 10% in test [5] (setting [7]), 77% (active) in test [5] (setting [8]) and 65.8% in test [5] (at 50.0 µM).
With `CC(C)(N=Nc1ccc([N+](=O)[O-])cc1)[N+](=O)[O-]`, the growth inhibition is 12% in test [2] (setting [7]); 99% (active) in test [2] (setting [8]); 53.6% in test [2] (at 50.0 µM); 18% in test [6] (setting [7]); 98% (active) in test [6] (setting [8]); 83.3% (active) in test [6] (at 50.0 µM). For the same compound, the growth inhibition in test [3] (setting [7]) is 15%; in test [3] (setting [8]), 99% (active); in test [3] (at 50.0 µM), 97.2% (active); in test [4] (setting [7]), 21%; in test [4] (setting [8]) it was 99% (active); in test [4] (at 50.0 µM), 47.4%. In addition, the values for the growth inhibition in test [5] (setting [7]), in test [5] (setting [8]) and in test [5] (at 50.0 µM) were 23%, 99% (active) and 96.7% (active), respectively.
Take `O=c1oc2cc(N=Cc3ccc4c(c3)OCO4)ccc2c2ccccc12`: the growth inhibition was -3% in test [1] (setting [7]); 39% in test [1] (setting [8]); 80.7% (active) in test [1] (at 50.0 µM); 1% in test [2] (setting [7]); 24% in test [2] (setting [8]); 8.65% in test [2] (at 50.0 µM). In addition, the growth inhibition was -17% in test [3] (setting [7]); 8% in test [3] (setting [8]); 1.2% in test [3] (at 50.0 µM); -4% in test [4] (setting [7]); 5% in test [4] (setting [8]); 25.6% in test [4] (at 50.0 µM). For the same compound, the growth inhibition in test [5] (setting [7]) was 2%; in test [5] (setting [8]) it was 42%; in test [5] (at 50.0 µM) it was 24.9%.
In the case of `CCc1nc(N)nc(N)c1-c1ccc(NCCN)c([N+](=O)[O-])c1`, the growth inhibition in test [2] (setting [7]) was -3%; in test [2] (setting [8]), 5%; in test [2] (at 50.0 µM) it was 98.7% (active); in test [6] (setting [7]) it was -28%; in test [6] (setting [8]), -22%; in test [6] (at 50.0 µM), 98.8% (active). For the same compound, the growth inhibition in test [3] (setting [7]) is -7%; in test [3] (setting [8]) it was -34%; in test [3] (at 50.0 µM) it was 98.5% (active); in test [4] (setting [7]), 2%; in test [4] (setting [8]), -28%; in test [4] (at 50.0 µM) it was 98% (active). In addition, the growth inhibition in test [5] (setting [7]) is -31%; in test [5] (setting [8]), -40%; in test [5] (at 50.0 µM), 98.9% (active).
`CCCCC(CC)(CCC)CCN` (configuration not stated): the growth inhibition was 1% in test [2] (setting [7]); 65% in test [2] (setting [8]); 1.75% in test [2] (at 50.0 µM); 1% in test [6] (setting [7]); 30% in test [6] (setting [8]); 16.6% in test [6] (at 50.0 µM). Also, the growth inhibition in test [3] (setting [7]) is 4%; in test [3] (setting [8]), 36%; in test [3] (at 50.0 µM), 32%; in test [4] (setting [7]) it was -3%; in test [4] (setting [8]), 67%; in test [4] (at 50.0 µM), -5.95%. Besides, the growth inhibition in test [5] (setting [7]) is -1%; in test [5] (setting [8]), 83% (active); in test [5] (at 50.0 µM), 31.4%.
For the compound `Cc1cc(C)nc(/C=C/c2ccc(/C=C/c3cc(C)cc(C)n3)cc2)c1`, the growth inhibition in test [1] (setting [7]) is -20%; in test [1] (setting [8]), -4%; in test [2] (setting [7]) it was -8%; in test [2] (setting [8]) it was 4%; in test [2] (at 50.0 µM), 2.65%; in test [6] (setting [7]) it was 7%. Besides, the growth inhibition in test [6] (setting [8]) is -1%; in test [6] (at 50.0 µM) it was 11.9%; in test [3] (setting [7]), -4%; in test [3] (setting [8]), -11%; in test [3] (at 50.0 µM), -19.6%; in test [4] (setting [7]), -7%. The growth inhibition was -11% in test [4] (setting [8]); 0.4% in test [4] (at 50.0 µM); -11% in test [5] (setting [7]); 3% in test [5] (setting [8]); 5.5% in test [5] (at 50.0 µM).
On to `C/C=c1/[nH]c(=O)/c(=C\c2ccccc2)[nH]c1=O`, for which the growth inhibition in test [1] (setting [7]) was -3%; in test [1] (setting [8]), 9%; in test [1] (at 50.0 µM), 11.3%; in test [2] (setting [7]) it was 2%; in test [2] (setting [8]), -1%; in test [2] (at 50.0 µM) it was -3.8%. For the same compound, the growth inhibition in test [3] (setting [7]) was 3%; in test [3] (setting [8]) it was -2%; in test [3] (at 50.0 µM) it was 24.6%; in test [4] (setting [7]), -2%; in test [4] (setting [8]) it was -4%; in test [4] (at 50.0 µM) it was -7.35%. For the same compound, the growth inhibition is 24% in test [5] (setting [7]), 1% in test [5] (setting [8]) and 4.35% in test [5] (at 50.0 µM).
Turning to `CCC[CH2][Sn]([CH2]CCC)([O]C(=O)c1c(F)cccc1F)[O]C(=O)c1c(F)cccc1F`, the growth inhibition was 66% in test [2] (setting [7]); 66% in test [2] (setting [8]); 89.7% (active) in test [2] (at 50.0 µM); 80% (active) in test [6] (setting [7]); 80% (active) in test [6] (setting [8]); 87.3% (active) in test [6] (at 50.0 µM). For the same compound, the growth inhibition in test [3] (setting [7]) is 70% (active); in test [3] (setting [8]) it was 70% (active); in test [3] (at 50.0 µM), 86.9% (active); in test [4] (setting [7]), 72% (active); in test [4] (setting [8]) it was 72% (active); in test [4] (at 50.0 µM), 83.6% (active). For the same compound, the figures for the growth inhibition in test [5] (setting [7]), in test [5] (setting [8]) and in test [5] (at 50.0 µM) were 73% (active), 73% (active) and 84% (active), respectively.
As to `CCC[CH2][Sn]1([CH2]CCC)[O]C(=O)CN=Cc2c(ccc3ccccc23)[O]1`, the growth inhibition in test [1] (setting [7]) is 47%; in test [1] (setting [8]) it was 47%; in test [1] (at 50.0 µM) it was 91.2% (active); in test [2] (setting [7]), 74% (active); in test [2] (setting [8]), 74% (active); in test [2] (at 50.0 µM), 94% (active). In addition, the growth inhibition in test [6] (setting [7]) is 38%; in test [6] (setting [8]) it was 38%; in test [6] (at 50.0 µM), 92.9% (active); in test [3] (setting [7]) it was 48%; in test [3] (setting [8]) it was 48%; in test [3] (at 50.0 µM), 92.6% (active). The results for the growth inhibition in test [5] (setting [7]), in test [5] (setting [8]) and in test [5] (at 50.0 µM) were 67%, 67% and 91.7% (active), respectively.
